Tau fibril ThT = inhibitors of human tau fibril formation, thioflavin T binding; P10636; recombinant tau K18 P301L, heparin-induced fibrillization, ThT fluorescence; Potency, µM (top dose mostly 57.4 µM), for the others: at the top dose activity, negative = inhibition, hits mostly inhibitors; 2.1% of 270,000 active; AID 1460; further: potency means the concentration at half of the fitted maximal effect; nearly all actives have a fitted effect of over 55% in size
Target sequence (P10636 561-689 P618L limits assumed): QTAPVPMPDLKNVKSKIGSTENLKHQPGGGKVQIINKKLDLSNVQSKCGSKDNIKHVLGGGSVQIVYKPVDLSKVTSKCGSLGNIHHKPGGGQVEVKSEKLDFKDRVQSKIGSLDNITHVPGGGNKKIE
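Using a mix of unlabeled (15 uM) and Alexa 594-labeled (0.24 uM) tau K18 P301L, heparin-triggered fibrillization over 6 hr at 37 C was scored by ThT fluorescence.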
Tau fluor counter = counter-screen for tau fibril formation inhibitors | 0.93% of 280,000 active | Potency, µM (titrated, usually from 57.7 µM), inactives show top-dose activity change, negative = decrease | tau K18 P301L (four-repeat tau fragment) Alexa594 fluorescence, heparin fibrillization | AID 1463; further: potency means the concentration at half of the fitted maximal effect; nearly all actives have a fitted effect of over 55% in size
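Human K18 P301L tau (15 uM unlabeled plus 0.24 uM Alexa 594-labeled, final) in 100 mM sodium acetate pH 7 was mixed with compound and 20 uM heparin and incubated 6 hr at 37 C.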
FBPA coupling cs = coupling enzyme interference in Giardia aldolase counter-screen; activity change, negative = inhibition, % at 58.2 µM, hits read low; coupling enzyme system counterscreen, AmpLite Red fluorescence; 0.67% of 290,000 active; in the data active means activity change below about -30%
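Compounds tested against the coupling enzymes alone at 57.5 uM final; readout was AmpLite Red fluorescence (525/598 nm) after 20 min at RT.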
Tau FP inhib = inhibitors of human tau fibril formation; P10636; AID 1468; K18 P301L tau heparin fibrillization, Alexa594 FP, 6 h; 0.39% of 280,000 active; Potency, µM (titrated, usually from 57.7 µM), inactives show top-dose activity, negative = inhibition, most hits filed as inhibitors; further: potency means the concentration at half of the fitted maximal effect; nearly all actives have a fitted effect of over 55% in size
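Steps: dispense K18 P301L tau (15 uM plus 0.24 uM Alexa 594 tracer, final) in pH 7 sodium acetate; add compound; add heparin (20 uM final); incubate 6 hr, 37 C; add ThT (30 uM final); after 1 hr ambient, read FP.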
* = called active by the depositor; ? = inconclusive; nt = no result shown; [ ] = another dose, or the depositor's remark. The list is not random: actives were taken first. Their share in the collection is about 2.7%. Unless noted, the call rests on the fitted dose curve; in most records, active means well fitted curve in the direction sought with a large enough effect; inconclusive means small, poorly fitted or top-dose-only effect, or another doubt; inactive means no such curve, though single readings can be large; an effect the other way counts as inactive or inconclusive. On the % scale 0 is the no-effect control and ±100 the full control effect.

SMILES	Tau fibril ThT	Tau fluor counter	FBPA coupling cs	Tau FP inhib
O=C(Nc1ccccc1)Nc1cc(Cl)cc(Cl)c1	?	?	1.2	11.2µM*
O=C(Nc1ccc(N2CCOCC2)cc1)c1ccc([N+](=O)[O-])cc1	2.82µM*	-19.2%	-4.8	1.3%
CCC(=O)Nc1nc(C)c(-c2csc(Nc3cccc(C(=O)O)c3)n2)s1	3.98µM*	-20.9%	-8.2	5.7%
CC[n+]1ccccc1/C=C1\Sc2ccc(C)cc2N1C	nt	nt	1.1	nt
COCC(C)NC(=O)c1cc2cccc([N+](=O)[O-])c2[nH]1 (configuration not stated)	nt	-5.2%	1.0	16.3%
O=C(O)CCCn1cc(NC(=O)c2cc(F)c(F)cc2Cl)cn1	17.8%	11.9%	-34.4*	-6.1%
O=C(N/N=C/c1ccncc1)c1cccc(N/N=C/c2ccncc2)c1	?	?	-2.3	3.3%
O=C(CN1c2ccccc2Sc2ccccc21)NNC(=O)Nc1ccc(Cl)cc1	nt	5.62µM*[quencher]	1.3	10.8%
CCCCn1c(-c2ccsc2)nc2c1c(=O)[nH]c(=O)n2CCC	1.1%	-4.8%	-30.7*	-3.6%
O=C(C[n+]1ccc(C(=O)N/N=C/c2ccc(O)cc2)cc1)c1ccccc1	8.91µM*	?	-10.7	-15.9%
S=c1[nH]nc(-c2cc(-c3ccccc3)n[nH]2)n1/N=C/c1ccccc1	?	?	8.1	10.1%
Oc1ccc(Nc2ncnc3c2oc2ccccc23)cc1	nt	nt	1.6	nt
COc1ccc2c(CNCCc3cccs3)c(C(=O)O)n(Cc3ccccc3C)c2c1	-5.4%	-14.7%	nt	3.3%
NS(=O)(=O)c1ccc(N=Nc2c[nH]c(=O)c(O)c2)cc1	2.51µM*	?	-37.5*	?
CCCCn1c(C(C)NC(=O)c2ccccc2)nc2ccccc21 (configuration not stated)	-3.5%	-7.6%	nt	-6.7%
O=C(Cc1cccc2ccccc12)Nc1ccc(OC(F)F)c(Cl)c1	4.4%	?	-10.3	?
Cc1ccc(C2=NNC(=O)C(c3ccc(Cl)cc3)C2)cc1 (configuration not stated)	-19.5%	-16.1%	1.1	5.4%
COc1cc2[nH]c(=O)n(CCCC(=O)N(C)Cc3ccccc3)c(=O)c2cc1OC	-12.5%	-19.1%	nt	-9.2%
Oc1ccc(-c2nc(-c3ccc(O)c(O)c3)cs2)cc1	3.16µM*	12.6µM*[quencher]	-4.2	7.1%
N#CC1=C(N)SC(N)=C(C#N)C1c1ccc([N+](=O)[O-])cc1	20µM*	?	-11.4	-11.5%
COc1ccc(NC(=O)Cn2c(=O)c3cccn3c3ccccc32)cc1	-9.3%	?	nt	17.8µM*
COc1ccc(C2=C(C)C(=O)N(Cc3ccc(C(=O)Nc4ccc(C)c(C)c4)cc3)S2(=O)=O)cc1	23.0%	6.6%	nt	-17.7%
O=C(O)CC(C(=O)O)N1C(=O)/C(=C/c2ccc(-c3nc4ccccc4s3)o2)SC1=S (configuration not stated)	7.94µM*	-25.6%	0.0	?
CC1CCN(S(=O)(=O)c2ccc(NC(=O)Cn3nnc(-c4ccccc4F)n3)cc2)CC1	3.0%	?	-2.5	7.94µM*
CCCSc1cc(NCCOC(C)=O)c([N+](=O)[O-])c2nonc12	?	?	-38.8*	-5.6%
SMILES	Tau fibril ThT	Tau fluor counter	FBPA coupling cs	Tau FP inhib
O=C1C(c2ccncc2)N(CCC2=CCCCC2)C(=O)CN1C1CCCCC1 (configuration not stated)	7.94µM*	?	0.7	?
CCOc1cc(/C=N/Nc2cccc(C(=O)O)c2)ccc1OC(=O)c1ccccc1	?	?	4.9	7.3%
O=C(CN1C(=O)/C(=C/c2cccc(Br)c2)SC1=S)Nc1cccnc1	?	8.91µM*[quencher]	0.0	?
Cc1cccc(CNc2cc(-c3cccnc3)ncn2)c1	-4.7%	-8.6%	4.7	1.5%
Cc1cc(OCc2cc(C(=O)N(C)C3CCOCC3)no2)cc(C)c1Cl	nt	nt	0.2	nt
COc1ccc(N(CC(=O)N2CCN(c3ccc(F)cc3)CC2)S(=O)(=O)c2c(C)nn(C)c2C)cc1	-5.3%	-11.1%	nt	2.4%

High-throughput results (PubChem)
